S aureus helic: inhibitors of S. aureus replicative helicase, primary screen, biochemical, fluorescence unwinding readout | purified S. aureus helicase, fluorescence unwinding assay | inhibition, % (test concentration not listed) | hit rate 0.05% among 120,000 | AID 485395, 2010; in the data active = inhibition above about 25%, passing the limit was not always enough;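 note: 0% = mean of negative control wells and 100% = mean of positive control wells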
Sa growth 42C: S. aureus growth inhibition at 42 and 30 °C, primary screen, LtaS inhibitor project, RN4220, two temperatures | AID 720641, 2013 | OD600, 20 h, 42 °C; active compounds read low | hit rate 0.53% among 170,000 | relative growth, % (concentration not given with the values);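 active = relative growth at most 50% at the other temperature and 20+ points below 30 °C, or under 10% at both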
* hit, by the source's call; / = not tested or not shown; ! = not confirmed by another sample. This is one part of a sample in which hits are shown more often than they occur.

SMILES	S aureus helic	Sa growth 42C
CN(C)c1ccc(C(c2cc3c(cc2O)OCO3)N2CCCCC2)cc1 (stereo not drawn)	6.0	0.9*
O=C1OC2(O)c3ccccc3C(=O)N2c2ccccc21 (stereo not drawn)	-21.0	86.8
Cc1ccc(O)cc1	/	90.5
CCOc1ccc(CNC(=O)c2ccc(CS(=O)Cc3ccc(Cl)cc3)o2)cc1 (stereo not drawn)	/	110.9
COC(=O)C(N)Cc1c[nH]c2ccccc12 (stereo not drawn)	-18.0	93.6
Clc1ccc(CSc2nnc(Cc3cccs3)n2C2CC2)cc1Cl	2.0	63.0
Cc1ccc(C)n1-c1ccc(C(=O)OCc2nc3ccsc3c(=O)[nH]2)cc1	1.0	48.1*
Cc1ccc(-c2cc(C(F)F)nc(S(C)(=O)=O)n2)cc1	3.0	35.8*
O=C1C=C2N(c3ccccc3)CCOC2(O)c2ccccc21 (stereo not drawn)	11.0	4.8*
Cc1cn(C2CC(O)C(CO)O2)c(=O)[nH]c1=O (stereo not drawn)	16.0	80.6
C=CCSc1ncc2c(=S)[nH]c(=S)[nH]c2n1	/	0.0*
NCc1ccsc1	14.0	107.2
Cc1cc(C)c(NC(=O)c2nccnc2CO)c(C)c1	2.0	100.6
CC(NC(=O)NC1CCN(c2nc3ccccc3s2)CC1)c1cccs1 (stereo not drawn)	-1.0	86.3
Cc1ccc(-c2cc(C(F)F)nc(NCc3ccco3)n2)cc1	19.0	105.7
Oc1ccccc1C1=Nc2ncnn2C(c2ccc(Cl)cc2)C1 (stereo not drawn)	14.0	95.4
Oc1ccccc1-c1cc(C(F)(F)C(F)F)no1	-15.0	1.5*
O=c1[nH]c(=O)n([C@H]2C[C@H](O)[C@@H](CO)O2)cc1F	/	-0.6*
O=C1N=c2ccccc2=C1N=Nc1c(O)[nH]c2ccccc12	-23.0	37.6
Cc1ccc(NC(=O)c2ccc(CNS(=O)(=O)c3ccc4c(c3)C(C)(C)C(=O)N4C)cc2)cc1C	/	126.8
c1cncc(-c2nc(NCCSCc3ccco3)c3ccccc3n2)c1	-8.0	5.9*
Cc1ccc(O)c(-c2cc(C(F)(F)F)no2)c1	6.0	0.2*
C/C(=N\OCc1nc2c3cnn(C)c3ncn2n1)c1cccs1	3.0	92.8
CCc1ccc2oc(C(=O)Nc3ccccc3OC)c(C)c2c1	1.0	97.8
O=C(Oc1ccccc1OC(=O)c1ccccc1)c1ccccc1	11.0	95.7
SMILES	S aureus helic	Sa growth 42C
Clc1ccc(-c2noc(CCCSc3nnnn3-c3ccccc3)n2)cc1	2.0	109.7
CN(C)[C@@H]1C(=O)C(C(=O)NCN2CCCC2)=C(O)[C@@]2(O)C(=O)C3=C(O)c4c(O)cccc4[C@@](C)(O)[C@H]3C[C@@H]12	/	12.5
Cc1nccc(-c2cccc(N/N=C(\C#N)S(=O)(=O)c3ccccn3)c2)n1	0.0	94.6
O=S(=O)(c1ccc(NC2CCN(Cc3ccccc3)CC2)nc1)N1CCCCC1	38.0*	94.0
O=C(Nc1cccc(C(=O)O)c1)/C(=C\c1ccco1)NC(=O)c1ccc(Br)cc1	-30.0	100.9
CC(=O)OCC1=C(C(=O)O)N2C(=O)[C@@H](NC(=O)CSc3ccncc3)[C@H]2SC1	/	-0.3*
C=C1c2cccc(O)c2C(O)=C2C(=O)C3(O)C(O)=C(C(N)=O)C(=O)C(N(C)C)C3C(O)C12 (stereo not drawn)	-26.0	4.3*
CCOC(=O)c1cn(C2CC2)c2c(F)c(F)c(F)cc2c1=O	-3.0	117.1
O=C(C1CCN(S(=O)(=O)c2cccc3nsnc23)CC1)N1CCN(c2ccccc2Cl)CC1	-21.0	95.3
O=C(Cc1ccsc1)OCC(=O)N1CCN(S(=O)(=O)c2ccc(Cl)cc2)CC1	1.0	104.4
CC(=O)N1CCN(CC(O)COc2ccc3oc4ccccc4c3c2)CC1 (stereo not drawn)	17.0	92.3
Cc1cc(C)cc(C(=O)NCC(c2ccc(N(C)C)cc2)N2CCCC2)c1 (stereo not drawn)	/	89.2
NC(=O)COc1cccc2cccnc12	4.0	106.8
CCCCOc1cccc2c1CCN(C)C2=O	6.0	66.5
O=C1CCCc2oc(=O)ccc21	-6.0	98.8
O=C1C2C=CC=CC2=NC(=S)[N+]1=Nc1c(O)[nH]c2ccccc12 (stereo not drawn)	11.0	1.4*
CCOc1ccc(NC(=O)N2CCN(c3ccc(Cl)c(Cl)c3)CC2)cc1	/	106.8
CCN1CCCC1CNC(=O)CCCn1nc(C)n2c(cc3sccc32)c1=O (stereo not drawn)	-1.0	107.3
C=CCc1c(CCC)nc(-c2ccccn2)[nH]c1=O	/	-0.3*
CN(C)C(=O)c1cn(-c2ccccc2)nc1-c1cccs1	-14.0	80.6
COCC1=C(C(=O)OC(C)OC(=O)OC(C)C)N2C(=O)[C@@H](NC(=O)C(=NOC)c3csc(N)n3)[C@H]2SC1 (stereo partly drawn)	/	16.3
O=C1c2ccccc2C(=O)c2c1oc1c3c(ccc21)OCN(Cc1ccccc1)C3	4.0	106.1
O=C(CSc1nnnn1-c1ccc2c(c1)OCCO2)NC1CCCC1	12.0	108.5
COC(=O)c1cn(-c2ccccc2)nc1-c1cccs1	-5.0	18.4*
COC(=O)c1ccc2c(=O)n3nc(NCC4CCCO4)sc3nc2c1 (stereo not drawn)	3.0	88.8
SMILES	S aureus helic	Sa growth 42C
CCOC(=O)CC(=N)N	63.0*	84.0
COC(=O)c1cccc(Cn2c(C)nc3ccccc3c2=O)c1	12.0	96.0
O=C(OCc1nc2ccsc2c(=O)[nH]1)c1ccc(N2CCCC2=O)cc1	9.0	85.8
COc1cccc(C(=O)Nc2cccc(-c3cn4cccnc4n3)c2)c1OC	13.0	92.6
CC(=O)n1c(=O)n(C(C)=O)c2cc(Br)ccc21	3.0	94.7
COc1ccc(C(=O)OCC(N)=O)c(OC)c1	-22.0	88.2
CC(N)c1ccc(-c2ccccc2)cc1 (stereo not drawn)	-11.0	95.6
O=C(O)c1ccc(-c2cccc(C(F)(F)F)c2)o1	-3.0	45.4*
O=C(Nc1ccccc1Cc1ccccc1)c1cc2c(nc3sccn32)s1	5.0	112.8
C=C1N(C)c2ccc(NC(=O)c3ccccc3)cc2C1(C)C	-5.0	8.3*
COC(=O)c1ccc(C(=O)Nc2ccc3sccc3c2)cc1	5.0	/
CO/N=C(/C(=O)NC1C(=O)N2C(C(=O)O)=C(COC(N)=O)CSC12)c1ccco1 (stereo not drawn)	/	-1.0*
O=C(O)Cc1sc(-c2ccccn2)nc1-c1cccs1	-6.0	112.2
CN(C)c1ccc(C=Nc2ccc(C(=O)O)cc2)cc1	-20.0	105.2
CN1CCc2c(OCc3ccc(Cl)cc3)cccc2C1=O	15.0	6.4*
COC(=O)C(Sc1c[nH]c2ccccc12)(C(F)(F)F)C(F)(F)F	42.0	0.0*
CO/N=C(\C(=O)N[C@@H]1C(=O)N2C(C(=O)O)=C(COC(C)=O)CS[C@H]12)c1csc(N)n1	/	-0.8*
CCCCN1COc2ccc3c4c(oc3c2C1)C(=O)c1ccccc1C4=O	51.0*	13.2
C=CCSc1nnc(-c2ccc(C(C)(C)C)cc2)n1Cc1ccco1	7.0	8.7*
COc1cc2cc3c4c(cc(OC)c(OC)c4c2cc1OC)CCN3C	32.0	6.6*
COC(=O)c1cn(NC(=O)CSc2ccncc2)c(=O)c2ccccc12	6.0	105.6
CCOC(=O)CC(N)=S	0.0	110.6
COc1ccc(C2=CC(c3cccs3)NC(=S)N2)cc1 (stereo not drawn)	4.0	122.7
COc1cccc(OCc2nnc(SCc3ccccc3)n2C)c1	17.0	3.8*

Screens (PubChem)
